Bioassay records (PubChem BioAssay)
A selection: hits, their analogues and other compounds. The true share with any hit is near 1.7%.
CHT allo act = allosterically activates the human high affinity choline transporter; CHT-expressing cells, membrane potential dye, choline EC20; hits give high values; LV-AA mutant CHT in HEK293 cells; Q9GZV3; actives 0.49% (n = 310,000); B-score at 10 µM;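 active means initial fluorescence not abnormally high and integrated response B-score, plate-corrected, over 3 SD above library mean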
Target sequence (Q9GZV3 whole entry, looked up): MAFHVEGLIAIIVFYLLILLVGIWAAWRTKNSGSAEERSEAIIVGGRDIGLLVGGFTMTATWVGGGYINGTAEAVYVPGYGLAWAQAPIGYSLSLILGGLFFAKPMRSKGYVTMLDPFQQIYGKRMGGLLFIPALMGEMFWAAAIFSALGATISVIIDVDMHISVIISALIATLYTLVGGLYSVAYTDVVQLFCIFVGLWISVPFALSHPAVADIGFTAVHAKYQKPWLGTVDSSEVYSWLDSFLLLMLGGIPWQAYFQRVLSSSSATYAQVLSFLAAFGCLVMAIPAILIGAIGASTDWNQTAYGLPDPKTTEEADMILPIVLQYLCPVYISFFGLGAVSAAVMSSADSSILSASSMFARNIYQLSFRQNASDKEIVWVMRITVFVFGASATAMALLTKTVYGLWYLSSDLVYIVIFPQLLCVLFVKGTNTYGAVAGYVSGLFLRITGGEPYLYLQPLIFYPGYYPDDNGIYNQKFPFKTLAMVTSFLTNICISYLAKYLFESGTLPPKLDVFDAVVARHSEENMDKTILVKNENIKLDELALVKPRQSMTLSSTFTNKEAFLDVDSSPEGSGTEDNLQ
CHT inh = inhibits the human high affinity choline transporter; Q9GZV3; CHT-expressing cells, membrane potential dye, choline response; hits give low values; B-score at 10 µM; actives 0.86% (n = 310,000); AID 488975;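 active means B-score over 3 SD under the library average, and starting fluorescence ratio not unusually high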;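 further: choline stimulus applied at its EC90 after an EC20 pre-addition; B-score computed on integrated fluorescence ratio after choline addition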
TAG inh = triacylglycerol accumulation inhibition. H9c2 cells, Nile Red lipid (TAG) fluorescence; cells loaded with 200 µM oleic acid. actives 0.66% (n = 230,000). inhibition, % at 12.5 µM;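 active means pattern-corrected inhibition of lipid staining of at least 50% with the nuclear-stain viability signal not falling by more than 50%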;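 further: 0% = DMSO wells and 100% = triacsin C control wells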
beta cell repl = inducers of beta-cell replication in MIN6 cells. MIN6 cells proliferation, ATPlite luminescence, 48 h; cells starved in 0.2% serum; 100% = growth in 10% serum. proliferation, % at 10 µM. actives 0.29% (n = 330,000);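 active means compounds whose signal lies at least 3.5 SD above the mean of all wells on their plate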;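 further: 0% = DMSO-treated cells in low-serum medium and 100% = 10% serum control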
CHT act confirm = confirmation of human choline transporter (CHT) activators | CHT-expressing cells, membrane potential dye fluorescence (FDSS); % of choline EC20–EC90 response window; HEK293 expressing CHT LV-AA mutant; choline added at its EC20 | activation, % at 10 µM | actives 91% (n = 2,500) | shares compounds with CHT allo act;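 active means primary screen active, with duplicate mean activation above negative control mean plus 3 SD, cut at about 11% in these data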
HEK293 MP dye = counter-screen for CHT activators: effect in parental HEK293 cells; actives 62% (n = 2,500); shares compounds with CHT allo act; ratio readout change at 10 µM, hits read low; membrane potential dye fluorescence (FDSS); measured after EC20 choline addition; AID 623908;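 active means duplicate-averaged ratio beyond 3 SD from buffer wells, up or down, though filed actives are nearly all decreases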
Numbers without * were called inactive; i = inactive; x = not tested or not shown.

SMILES | CHT allo act | CHT inh | TAG inh | beta cell repl | CHT act confirm | HEK293 MP dye
CCCCN(C)C(=O)c1ccc(Nc2nc(C(N)CCc3ccccc3)cs2)nc1 (centres undefined) | x | x | 11 | x | x | x
COc1cccc(C(=O)OCC(=O)NCCCc2ccccc2)c1 | i | i | x | -1 | x | x
Cc1ccccc1NC(=O)c1ccc(CN2CCc3ccccc3C2)cc1 | i | i | -8 | -3 | x | x
c1ccc(Cn2c[n+](Cc3ccccc3)c3ccccc32)cc1 | i | i | x | -5 | 46* | i
Cc1cc(N(C)C)cc(C)c1N=Nc1cc[n+]([O-])cc1 | x | x | 2 | x | x | x
O=C(Nc1cccc(Cl)c1N1CCOCC1)c1cc([N+](=O)[O-])ccc1N1CCOCC1 | i | i | 9 | 1 | 13* | i
COc1cc(C2CC(=O)Oc3c(C(CCN4CCCC(C)C4)c4ccc(N(C)C)cc4)c(OC)cc(OC)c32)cc(OC)c1OC (centres undefined) | i | i | 1 | -4 | x | x
Cc1ccc(NC(=O)c2ccc([N+](=O)[O-])o2)cc1C | i | i | 73 | -6 | x | x
c1ccc(CN2CCN(c3nc(NCc4ccco4)c4ccccc4n3)CC2)cc1 | 6.4* | i | x | -5 | 26* | -53*
COc1ccc(NC(=S)NNC(=O)C2CC2c2ccc(C)cc2)cc1 (centres undefined) | i | i | x | -3 | x | x
COc1cccc(-c2cn(C[C@H]3CC[C@@H]([C@@H]4CC[C@H](Cn5cc(-c6cccc(OC)c6)nn5)O4)O3)nn2)c1 | 7* | i | -6 | 1 | 15* | i
C[n+]1c2n(c3ccccc31)N=C(c1ccccc1)CS2 | 7.1* | i | -21 | -6 | 58* | -55*
COc1ccc(C(=O)NCCCN2CCN(CCCNC(=O)c3ccc(OC)c(OC)c3)CC2)cc1OC | x | x | 8 | 0 | x | x
Cc1ccc(C)c(Cn2nnc3c(=O)[nH]c(C4CCCN(C(=O)c5cccs5)C4)nc32)c1 (centres undefined) | i | i | x | 0 | x | x
CCN(CC)CCNc1nc2c(c(=O)[nH]c(=O)n2C)n1CC(O)COc1ccc(Cl)cc1Cl (centres undefined) | 9.5* | i | x | 4 | 53* | -53*
CN1CCN(NC(=O)c2cc(-c3ccc(Cl)s3)nc3ccccc23)CC1 | i | i | x | -4 | 7 | -37*
CCOc1ccc(N2CC(C(=O)Nc3nnc(Cc4ccccc4)s3)CC2=O)cc1 (centres undefined) | i | i | x | -1 | x | x
COc1ccc(C)cc1Nc1n[n+](-c2ccccc2)c(-c2c(Cl)cccc2Cl)s1 | i | i | x | -8 | x | x
COc1ccc(-n2c(-c3ccc(Br)cc3)c[n+]3c2SC(C)C3)cc1 (centres undefined) | i | i | -1 | -6 | 36* | -52*
CCOC(=O)c1cnc2cc(F)c(F)cc2c1N1CCOCC1 | i | i | x | 6 | x | x
COc1cc(C(=O)c2cocc2C(=O)c2ccc3c(c2)OCO3)cc(OC)c1OC | 11* | i | x | x | 26* | i
CCN(c1ccccc1)S(=O)(=O)c1ccc(NC(=O)c2nc(S(C)(=O)=O)ncc2Cl)cc1 | i | i | x | -7 | x | x
CC[n+]1c(C)sc2cc(C)ccc21 | i | i | -2 | -6 | 68* | -58*
Cc1cccc(NC(=S)NC2CC3C=CC2C3)c1 (centres undefined) | i | i | -9 | -4 | x | x
CCc1ccc(N2CC(C(=O)OCc3nc4ccsc4c(=O)[nH]3)CC2=O)cc1 (centres undefined) | x | x | 2 | 4 | x | x
SMILES | CHT allo act | CHT inh | TAG inh | beta cell repl | CHT act confirm | HEK293 MP dye
CC(C)(C)c1nnc2cccc(Cl)n12 | i | i | 9 | 3 | x | x
CNC(=O)/C(C#N)=C/c1c(N2CCN(c3cccc(Cl)c3)CC2)nc2c(C)cccn2c1=O | i | i | x | -6 | x | x
CCN1CCN(c2nc(-c3ccccn3)nc3ccccc23)CC1 | i | i | x | 0 | 57* | -92*
COC(=O)c1ccc(CN2CCCC(CO)(Cc3ccc(F)cc3F)C2)cc1 (centres undefined) | i | i | x | -4 | x | x
CC1CCCCN1C(=O)CN1C(=O)NC2(CCCCC2C)C1=O (centres undefined) | x | x | 5 | 2 | x | x
COc1cc(-c2noc(C)c2/C=C/c2ccc(N)cc2)cc(OC)c1OC | 10* | i | 28 | -7 | 42* | i
CCc1cccc(C)c1NC(=O)CN(C)Cc1ccccc1F | i | i | x | 3 | 13* | i
COc1cnc(-c2ccccn2)nc1N(C)C | i | i | -24 | -2 | 33* | -36*
Cc1ccc(-c2nc3ncccn3c2Nc2ccccc2C)o1 | i | i | x | -1 | 40* | -43*
CCCCNC(=NCc1cccc(C(F)(F)F)c1)Nc1ccccc1 | 12* | i | x | -6 | 18* | i
c1ccc2c(c1)N1CCCN=C1N2CCN1CCCCC1 | 9.5* | i | 3 | -1 | 31* | -72*
CCn1cc(C(=O)OCC(=O)Nc2c(C)n(C)n(-c3ccccc3)c2=O)c(=O)c2ccc(C)nc21 | 11* | i | x | 2 | 78* | -72*
COc1ccc(CN2CCc3c([nH]c4ccccc34)C2)c(OC)c1C | i | i | -15 | -2 | 32* | i
C=CCOC(=O)c1cn(CC)c2nc(C)ccc2c1=O | 10* | i | -5 | -2 | 73* | -67*
CN(C)C=NCCn1c(N2CCOCC2)nc2c1c(=O)n(C)c(=O)n2C | 14* | i | 12 | -1 | 68* | -70*
Cn1ncc([N+](=O)[O-])c1C(=O)Nc1nc2ccccc2n1CCN1CCCCC1 | i | i | 10 | 0 | x | x
Cc1ccc(N(CC(=O)NC(C)(C)C)C(=O)CNC(=O)c2cccs2)cc1C | i | i | 8 | -1 | x | x
Clc1ccc(Cn2ncc3c(N4CCN(c5ccccc5)CC4)ncnc32)cc1 | x | x | -27 | x | x | x
CCOC(=O)c1cnc2ccc(OCC)cc2c1N(C)Cc1ccccc1 | 9.6* | i | x | -4 | 41* | i
O=C(CC1C(=O)NCCN1Cc1c(F)cccc1Cl)NCCCN1CCCC1=O (centres undefined) | i | i | -20 | -4 | x | x
Cc1ccc(CSc2nc3nc(C)cc(C)n3n2)cc1 | i | i | x | -1 | x | x
COc1cccc(/C=N/n2cncn2)c1OCC#N | 6.4* | i | 10 | -2 | 3 | i
COc1ccccc1N1CCN(CCCCNC(=O)c2ccc3ccccc3c2)CC1 | 7.6* | i | -6 | -5 | 36* | -21*
CC(C)CC[n+]1ccccc1/C=C/c1ccc(N(C)C)cc1 | 12* | i | x | -5 | 60* | i
Cc1c(N(C)C)nc2ccccc2c1N | 7* | i | -6 | -1 | 53* | -58*
